Source: PubChem BioAssay
TEAD-YAP block – TEAD-YAP interaction inhibition. 1.4% of 640,000 active. inhibition, % at 9.12 µM. HEK-TIYL cells, TEAD-Gal4/YAP UAS-luciferase luminescence. AID 1259422; in the data active = inhibition above about 32%
MITF inh – blocks human microphthalmia-associated transcription factor | AID 1259374 | 0.91% of 650,000 active | inhibition, % at 2.6 µM | AlphaScreen MITF homodimerization, bead proximity signal; in the data active = inhibition above about 50%
GPR151 activ – activates the human receptor GPR151 | AID 1508602 | activation, % at 11.2 µM | 1% of 650,000 active | PathHunter beta-arrestin GPR151 cells, luminescence | Q8TDV0; in the data active = activation above about 4.9%
Target sequence (Q8TDV0 whole entry, looked up): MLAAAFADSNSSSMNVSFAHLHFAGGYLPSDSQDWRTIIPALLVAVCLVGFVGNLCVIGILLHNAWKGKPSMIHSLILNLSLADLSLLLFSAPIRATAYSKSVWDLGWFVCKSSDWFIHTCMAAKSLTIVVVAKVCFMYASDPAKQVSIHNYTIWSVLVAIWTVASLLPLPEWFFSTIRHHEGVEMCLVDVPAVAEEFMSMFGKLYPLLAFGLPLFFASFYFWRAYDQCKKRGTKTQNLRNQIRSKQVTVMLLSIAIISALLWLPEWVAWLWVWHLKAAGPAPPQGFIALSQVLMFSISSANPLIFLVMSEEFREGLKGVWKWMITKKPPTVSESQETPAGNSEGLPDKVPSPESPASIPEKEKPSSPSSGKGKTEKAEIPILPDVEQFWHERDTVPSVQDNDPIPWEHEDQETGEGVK
FBW7 activator – human FBW7 E3 ligase activation, primary screen; AlphaScreen FBW7–phospho-cyclin E peptide binding, activator screen; AID 1259310; normalized activity (activation), % at 26.1 µM; 0.13% of 650,000 active; in the data active = normalized activity above about 1.9%;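 note: purified mutant Fbw7 with reduced substrate affinity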
Of the large screens only hits and unclear results are named; the others gave an inactive call. An excerpt weighted towards active compounds, which were near 3.4% of everything screened.

Cc1ccc(CNC(=O)c2cnc3ccccn23)o1	FBW7 activator 2.1
COc1ccc(-c2nc(N)c3cc(OC)c(OC)cc3n2)cc1	none
COc1cc(/C=C/C(=O)Nc2nnc(C)s2)ccc1OCc1ccccc1	none
Brc1cnc(NC2CCN(Cc3ccccc3)CC2)nc1	TEAD-YAP block 44
CC1=NN(c2cccc(C(=O)O)c2)C(=O)/C1=C\c1cc2c(cc1Cl)OCO2	MITF inh 61
Cc1noc(C)c1-c1nc(Nc2ccccc2)c2ncn(C3CCCCC3)c2n1	TEAD-YAP block 75
COc1ccc(-c2ncc(C(N)=O)s2)cc1	TEAD-YAP block 49
COc1ccccc1C(c1ccc(C)o1)c1ccc(C)o1	none
O=C1N[C@@H](Cc2cnc[nH]2)C(=O)N2CCN(C(=O)NCc3ccccc3)C[C@H]12	none
Cc1[nH]c(=O)[nH]c(=O)c1NC(=O)c1sc2nc3ccc(C(C)C)cc3cc2c1N	TEAD-YAP block 79
COc1cc(Nc2nc(NCCN(C(C)C)C(C)C)c3ncn(-c4ccsc4)c3n2)cc(OC)c1OC	none
CC1=C(C#N)C(=O)NC(=O)/C1=C\c1ccc(-c2ccccc2)o1	none
Cc1ccc(NC(=S)c2ccccn2)cc1	TEAD-YAP block 51
CC(Nc1cc(N2CCN(C(=O)c3cccc(Br)c3)CC2)ccc1[N+](=O)[O-])c1ccccc1 (centres undefined)	none
Cc1cc(NC(=O)CN(C)CCOc2ccccc2)ccc1Br	none
Cc1ccc(C)n1-c1ccc(C(=O)NCC(=O)O)cc1	MITF inh 66
N#Cc1cc2c(=O)n3ccccc3nc2n(CC2CCCO2)c1=NC(=O)c1ccc(F)cc1 (centres undefined)	none
CCC/C=N/NC(=O)c1cccc(O)c1	TEAD-YAP block 34
CC1=NN(c2cccc3ccccc23)C(=O)C1	none
CN(Cc1ccccc1)C(=O)c1cc(COc2cccc3cnccc23)on1	TEAD-YAP block 33.4
Cc1ccc(C2Nc3ccc(C(=O)c4ccccc4)cc3NC3=C2C(=O)CCC3)cc1 (centres undefined)	TEAD-YAP block 41
COc1ccccc1C1C(C#N)=C(N)Oc2c1sc1ccccc21 (centres undefined)	TEAD-YAP block 33
c1ccc2c(-c3csc(NCC4CCCO4)n3)c[nH]c2c1 (centres undefined)	none
Cc1ccc(C(=O)N2CCN(c3ccc([N+](=O)[O-])cc3)CC2)c(Cl)c1	TEAD-YAP block 34.6
O=C(O)c1cccc(COc2ccc(CO)cc2Cl)c1	TEAD-YAP block 95
N#Cc1ccccc1CSc1nc2ccccc2c(=O)n1CC1CCC(C(=O)NCC2CCCO2)CC1 (centres undefined)	none
CC1(Cc2ccccc2)C(=O)Nc2cccc(Cl)c21 (centres undefined)	none
c1ccc(-c2ccc(OCc3ccccn3)nc2)cc1	none
COc1cc(OC)nc(Oc2ccccc2-c2ccn(C)n2)n1	none
CCOC(=O)c1c(C)[nH]c(C2=NNC(=NC3CC3)SC2)c1C	TEAD-YAP block 78
COc1ccc(CNC(=O)CSc2ccc(-c3nc4ccccc4[nH]3)cn2)cc1	none
COC(=O)C1(Cl)C2C(=O)N(c3ccc(Br)cc3)C(=O)C21C (centres undefined)	none
COc1cccc(/C=N/Nc2ncnc(N)c2[N+](=O)[O-])c1OC	TEAD-YAP block 46
Cc1cnc(NCCN2CCOCC2)nc1NCc1cccc(C(F)(F)F)c1	TEAD-YAP block 32
COc1ccccc1C(=O)NC(=S)Nc1ccccc1	TEAD-YAP block 36
O=C1OC(/C=C\c2cccc([N+](=O)[O-])c2)=NC/1=C/c1ccc(Br)cc1	none
c1ccc(Nc2nc(Nc3cccnc3)nc3c2ncn3-c2ccccc2)cc1	TEAD-YAP block 34
CCOc1ccc2[nH]c(=O)c(CN(CCOC)C(=O)Nc3ccc(F)cc3)cc2c1	TEAD-YAP block 37
CCc1ccc(N=C2N=C(N)c3ccccc32)cc1	none
O=C(O)CCCN1C(=O)/C(=C/c2c(F)cccc2Cl)SC1=S	TEAD-YAP block 60
COc1ccc(CN2CCCN(C)CC2)c(OC)c1	none
Cc1ccc(CN=c2c([N+](=O)[O-])nn(-c3ccccc3)n2O)cc1	none
FC(F)(F)c1cccc(CNc2nc(-c3ccc(N4CCOCC4)nc3)nc3nc[nH]c23)c1	FBW7 activator 18
COc1ccc(COC(=O)c2cccc(S(=O)(=O)NCc3ccccc3)c2)cc1F	TEAD-YAP block 45
Cc1cccc(Nc2nc(N3CCOCC3)c3ccccc3n2)c1	TEAD-YAP block 38
Cc1c(C(=O)Nc2ccc3c(c2)OCO3)sc2ncn(CC(=O)Nc3ccc(C(C)C)cc3)c(=O)c12	none
Cc1ccc(C(=O)Nc2nnc(SCC(=O)NCC3CCCO3)s2)cc1 (centres undefined)	TEAD-YAP block 42
COc1cccc(C(=O)NNC(=O)Nc2ccc(Br)cc2Cl)c1	none
O=C(c1ccc(F)cc1)c1cccc2c1NCC2	none
Nc1cccc(S(=O)(=O)Nc2ccccc2C(=O)OCc2ccccc2)c1	none
COc1ccc(-c2nc3cc(N)ccc3o2)cc1	none
CC(=O)Nc1cccc(-c2cnc3c(N4CCOCC4)nccn23)c1	TEAD-YAP block 79
NC(=O)c1ccc2nc(-c3ccccc3)sc2c1	TEAD-YAP block 73.5
CCOc1ccc(S(=O)(=O)Nc2ccc3nc(C)n(-c4ccc(F)cc4)c(=O)c3c2)c(OCC)c1	TEAD-YAP block 50
Cc1ccc(C(NC(=O)COc2ccccc2)c2cc(Cl)c3cccnc3c2O)cc1 (centres undefined)	none
COc1cc(/C=C2\SC(N3CCCC(C)C3)=NC2=O)ccc1O (centres undefined)	TEAD-YAP block 56
O=C(NC1CC1)c1ccc(-c2cnn3c(N4CCC[C@H]4CO)ccnc23)cc1	none
Cc1ccc(N(CC(O)CN2CCCC2)S(=O)(=O)c2ccc3ccccc3c2)cc1 (centres undefined)	none
OCCCNc1ccc2ncc(-c3ccsc3)n2n1	TEAD-YAP block 51
Nc1ccc(Nc2nc(-c3ccc(O)c(O)c3)cs2)cc1	MITF inh 98
CCOC(=O)C1CCCN(Cc2cc(OC)c(OC)c(OC)c2)C1 (centres undefined)	none
CC(C)n1nc(C(=O)NN)c2ccccc2c1=O	TEAD-YAP block 51
CCC(C)(C)n1nnnc1CN1CCC(c2nc3ccc(Cl)cc3[nH]2)CC1	TEAD-YAP block 35
O=C(CN1CCOCC1)N/N=C/c1c(O)ccc2ccccc12	TEAD-YAP block 36.4
COc1ccc(/C=N/NC(=O)c2ccco2)c(OC)c1OC	none
Cc1cc(-c2ccc(S(=O)(=O)N3c4ccccc4CC3C)cc2)on1 (centres undefined)	TEAD-YAP block 61
O=C(O)C1CCCCC1C(=O)Nc1ccc(Oc2cccc3ccccc23)cc1 (centres undefined)	TEAD-YAP block 71
